Assay results: the supplement of paper PMC10849652
The full data set covers some 7,900 targets. This sample favours those with a hit. About 0.6% of all pairs of compound and target were hits.

Legend:
Assay in all cases: log2 fold change, soluble protein after heating vs DMSO (PISA); higher = thermal stabilisation; K562 cells, 10 uM, 30 min; active = over 0.2 and 3.5 SD of the protein, either way, in both replicates (recomputed)
ZC3H8 = ZC3H8 (UniProt Q8N5P1)
How it was run: (§1)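 For each measurement, 10 μM compound was applied for 30 min to K562 cells at 2×10^6 cells/mL. Aliquots were heated for 3 min across 48°C-58°C, pooled, and extracted in PBS with 0.5% NP-40 at 4°C; the supernatant after 21,000xg for 90 min was soluble protein. This was quantified by TMTpro 16plex LC-MS/MS with channel sums equalised, and thermal stability was reported relative to control samples from duplicates, on a log2 fold-change scale.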

ZC3HC1 = ZC3HC1 (UniProt Q86WB0)
How it was run: as §1

ZCCHC9 = ZCCHC9 (UniProt Q8N567)
Sequence of ZCCHC9 (Q8N567 whole entry, looked up): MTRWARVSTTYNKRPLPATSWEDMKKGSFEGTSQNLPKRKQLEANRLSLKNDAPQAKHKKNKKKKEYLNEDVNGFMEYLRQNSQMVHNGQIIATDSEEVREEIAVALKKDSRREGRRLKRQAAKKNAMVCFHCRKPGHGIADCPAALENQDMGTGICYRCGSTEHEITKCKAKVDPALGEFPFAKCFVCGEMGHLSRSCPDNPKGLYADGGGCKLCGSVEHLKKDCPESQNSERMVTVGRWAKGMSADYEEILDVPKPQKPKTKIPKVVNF
How it was run: as §1

ZDHHC17 = ZDHHC17 (UniProt Q8IUH5)
How it was run: as §1

ZDHHC20 = ZDHHC20 (UniProt Q5W0Z9)
Sequence of ZDHHC20 (Q5W0Z9 whole entry, looked up): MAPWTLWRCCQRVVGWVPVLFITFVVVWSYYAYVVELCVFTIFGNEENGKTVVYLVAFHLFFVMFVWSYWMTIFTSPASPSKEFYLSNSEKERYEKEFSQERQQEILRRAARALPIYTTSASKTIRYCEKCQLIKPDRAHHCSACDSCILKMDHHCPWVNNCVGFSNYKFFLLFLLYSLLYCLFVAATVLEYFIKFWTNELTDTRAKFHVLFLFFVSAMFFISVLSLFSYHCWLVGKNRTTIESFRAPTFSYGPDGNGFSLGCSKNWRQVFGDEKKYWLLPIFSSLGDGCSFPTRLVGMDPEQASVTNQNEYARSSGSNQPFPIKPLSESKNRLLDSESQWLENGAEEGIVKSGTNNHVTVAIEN
How it was run: as §1

ZDHHC5 = ZDHHC5 (UniProt Q9C0B5)
Sequence of ZDHHC5 (Q9C0B5 whole entry, looked up): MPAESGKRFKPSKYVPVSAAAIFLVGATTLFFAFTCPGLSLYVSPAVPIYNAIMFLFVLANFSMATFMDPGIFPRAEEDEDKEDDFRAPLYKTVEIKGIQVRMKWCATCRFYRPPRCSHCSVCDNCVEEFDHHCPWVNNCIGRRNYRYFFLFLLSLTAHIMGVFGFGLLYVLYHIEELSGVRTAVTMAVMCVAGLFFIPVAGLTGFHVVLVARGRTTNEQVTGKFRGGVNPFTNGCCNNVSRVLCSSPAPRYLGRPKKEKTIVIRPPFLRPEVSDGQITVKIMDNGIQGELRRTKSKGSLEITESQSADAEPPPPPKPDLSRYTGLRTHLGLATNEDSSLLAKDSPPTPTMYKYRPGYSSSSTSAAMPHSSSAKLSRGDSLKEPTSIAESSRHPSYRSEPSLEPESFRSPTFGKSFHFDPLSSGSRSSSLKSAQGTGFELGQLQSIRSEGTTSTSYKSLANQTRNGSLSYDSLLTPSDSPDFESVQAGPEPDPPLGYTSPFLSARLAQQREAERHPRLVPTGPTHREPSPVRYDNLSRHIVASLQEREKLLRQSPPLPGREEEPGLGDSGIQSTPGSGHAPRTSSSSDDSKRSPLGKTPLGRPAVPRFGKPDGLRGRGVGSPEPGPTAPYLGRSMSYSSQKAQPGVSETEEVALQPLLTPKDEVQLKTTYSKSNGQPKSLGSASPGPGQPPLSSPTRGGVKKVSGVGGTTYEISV
How it was run: as §1

ZDHHC7 isoform 2 = ZDHHC7 isoform 2 (UniProt Q9NXF8)
Sequence of ZDHHC7 isoform 2 (Q9NXF8 whole entry, looked up, canonical isoform): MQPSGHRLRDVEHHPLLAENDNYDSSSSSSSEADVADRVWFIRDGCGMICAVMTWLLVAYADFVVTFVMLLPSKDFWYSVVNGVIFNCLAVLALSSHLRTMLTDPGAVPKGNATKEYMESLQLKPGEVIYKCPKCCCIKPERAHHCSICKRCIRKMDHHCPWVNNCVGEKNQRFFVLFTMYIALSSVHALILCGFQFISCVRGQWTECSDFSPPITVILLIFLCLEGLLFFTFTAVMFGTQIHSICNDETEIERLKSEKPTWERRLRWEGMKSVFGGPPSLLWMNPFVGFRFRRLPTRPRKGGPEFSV
How it was run: as §1

ZEB2 = ZEB2 (UniProt O60315)
Sequence of ZEB2 (O60315 whole entry, looked up): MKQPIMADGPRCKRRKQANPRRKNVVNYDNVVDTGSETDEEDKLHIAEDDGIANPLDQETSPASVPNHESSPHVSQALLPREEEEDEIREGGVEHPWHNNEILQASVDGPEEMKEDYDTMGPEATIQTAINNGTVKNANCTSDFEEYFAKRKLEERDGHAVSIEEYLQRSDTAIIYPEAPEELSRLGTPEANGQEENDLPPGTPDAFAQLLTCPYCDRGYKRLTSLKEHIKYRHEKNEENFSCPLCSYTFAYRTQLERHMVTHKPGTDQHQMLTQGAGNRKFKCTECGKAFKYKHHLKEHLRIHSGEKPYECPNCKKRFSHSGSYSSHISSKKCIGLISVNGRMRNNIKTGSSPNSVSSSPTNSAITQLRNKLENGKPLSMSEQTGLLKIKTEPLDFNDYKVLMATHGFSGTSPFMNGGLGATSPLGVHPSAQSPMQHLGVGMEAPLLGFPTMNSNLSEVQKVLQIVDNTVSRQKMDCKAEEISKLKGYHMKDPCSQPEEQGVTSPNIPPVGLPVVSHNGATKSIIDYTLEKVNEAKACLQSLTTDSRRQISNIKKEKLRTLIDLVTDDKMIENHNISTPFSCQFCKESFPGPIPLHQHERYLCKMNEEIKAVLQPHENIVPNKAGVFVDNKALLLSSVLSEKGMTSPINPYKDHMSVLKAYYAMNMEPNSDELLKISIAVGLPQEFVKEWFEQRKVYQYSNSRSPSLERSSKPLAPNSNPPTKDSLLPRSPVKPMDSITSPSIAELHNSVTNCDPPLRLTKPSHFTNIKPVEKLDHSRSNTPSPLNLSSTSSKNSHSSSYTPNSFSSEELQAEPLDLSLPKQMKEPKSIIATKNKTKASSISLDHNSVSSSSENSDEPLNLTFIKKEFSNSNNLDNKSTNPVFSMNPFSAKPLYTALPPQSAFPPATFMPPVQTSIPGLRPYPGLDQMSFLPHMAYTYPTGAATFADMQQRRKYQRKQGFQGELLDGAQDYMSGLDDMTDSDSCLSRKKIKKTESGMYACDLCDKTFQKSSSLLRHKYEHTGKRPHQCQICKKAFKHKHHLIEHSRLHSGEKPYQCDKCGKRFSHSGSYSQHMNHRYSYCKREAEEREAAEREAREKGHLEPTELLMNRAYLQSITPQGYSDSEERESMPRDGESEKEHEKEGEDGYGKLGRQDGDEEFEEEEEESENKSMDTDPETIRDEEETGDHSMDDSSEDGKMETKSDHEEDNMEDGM
How it was run: as §1

ZER1 = ZER1 (UniProt Q7Z7L7)
Sequence of ZER1 (Q7Z7L7 whole entry, looked up): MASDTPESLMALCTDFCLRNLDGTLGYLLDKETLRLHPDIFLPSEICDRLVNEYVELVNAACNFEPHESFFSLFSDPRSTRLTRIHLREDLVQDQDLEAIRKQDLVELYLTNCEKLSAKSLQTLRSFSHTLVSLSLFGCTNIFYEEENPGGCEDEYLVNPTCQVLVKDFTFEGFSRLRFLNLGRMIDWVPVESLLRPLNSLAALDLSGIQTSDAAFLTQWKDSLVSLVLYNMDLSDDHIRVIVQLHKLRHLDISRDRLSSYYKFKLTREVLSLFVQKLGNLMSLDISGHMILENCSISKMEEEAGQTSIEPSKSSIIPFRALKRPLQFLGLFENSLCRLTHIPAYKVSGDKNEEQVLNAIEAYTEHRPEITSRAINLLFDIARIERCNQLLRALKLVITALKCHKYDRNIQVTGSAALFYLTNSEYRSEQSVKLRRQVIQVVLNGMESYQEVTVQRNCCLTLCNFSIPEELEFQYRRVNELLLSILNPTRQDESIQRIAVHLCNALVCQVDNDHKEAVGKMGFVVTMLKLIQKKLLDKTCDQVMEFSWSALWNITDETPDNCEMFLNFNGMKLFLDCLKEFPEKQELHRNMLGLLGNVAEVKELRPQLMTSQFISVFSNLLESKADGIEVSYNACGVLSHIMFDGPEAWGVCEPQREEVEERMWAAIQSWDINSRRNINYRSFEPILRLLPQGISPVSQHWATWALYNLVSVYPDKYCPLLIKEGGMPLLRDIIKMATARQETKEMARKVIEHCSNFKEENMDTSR
How it was run: as §1

ZFAND5 = ZFAND5 (UniProt O76080)
Sequence of ZFAND5 (O76080 whole entry, looked up): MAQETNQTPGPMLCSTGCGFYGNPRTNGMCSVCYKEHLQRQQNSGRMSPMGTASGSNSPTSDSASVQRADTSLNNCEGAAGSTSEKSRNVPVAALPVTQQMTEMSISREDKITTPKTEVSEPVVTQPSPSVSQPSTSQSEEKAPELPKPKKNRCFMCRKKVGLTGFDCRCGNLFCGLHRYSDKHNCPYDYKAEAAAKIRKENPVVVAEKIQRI
How it was run: as §1

ZFAND6 = ZFAND6 (UniProt Q6FIF0)
Sequence of ZFAND6 (Q6FIF0 whole entry, looked up): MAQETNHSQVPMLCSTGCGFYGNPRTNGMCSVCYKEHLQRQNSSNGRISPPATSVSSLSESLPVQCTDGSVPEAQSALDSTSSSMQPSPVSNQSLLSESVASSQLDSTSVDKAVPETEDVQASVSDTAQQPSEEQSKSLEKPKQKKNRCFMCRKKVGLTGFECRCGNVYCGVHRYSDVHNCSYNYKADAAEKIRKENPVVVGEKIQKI
How it was run: as §1

ZFP91 = ZFP91 (UniProt Q96JP5)
How it was run: as §1

ZFPL1 = ZFPL1 (UniProt O95159)
Sequence of ZFPL1 (O95159 whole entry, looked up): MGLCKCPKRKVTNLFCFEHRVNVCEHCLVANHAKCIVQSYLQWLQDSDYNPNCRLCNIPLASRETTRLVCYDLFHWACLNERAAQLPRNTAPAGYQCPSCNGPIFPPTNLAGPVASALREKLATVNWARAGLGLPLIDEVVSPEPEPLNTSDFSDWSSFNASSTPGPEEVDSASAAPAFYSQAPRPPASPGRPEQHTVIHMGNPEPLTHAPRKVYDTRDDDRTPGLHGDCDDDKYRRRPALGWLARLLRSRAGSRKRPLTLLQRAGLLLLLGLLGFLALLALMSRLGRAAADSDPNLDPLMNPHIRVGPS
How it was run: as §1

ZMAT2 = ZMAT2 (UniProt Q96NC0)
Sequence of ZMAT2 (Q96NC0 whole entry, looked up): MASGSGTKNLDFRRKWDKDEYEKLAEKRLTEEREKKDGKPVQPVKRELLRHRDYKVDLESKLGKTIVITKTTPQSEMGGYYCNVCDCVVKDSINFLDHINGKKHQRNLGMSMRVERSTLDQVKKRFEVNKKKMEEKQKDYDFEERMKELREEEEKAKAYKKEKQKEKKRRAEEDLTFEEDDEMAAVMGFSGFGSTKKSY
How it was run: as §1

ZMYM1 = ZMYM1 (UniProt Q5SVZ6)
How it was run: as §1

ZMYM3 = ZMYM3 (UniProt Q14202)
How it was run: as §1

ZNF143 = ZNF143 (UniProt P52747)
How it was run: as §1

ZDHHC8 isoform 3 = ZDHHC8 isoform 3 (UniProt Q9ULC8)
How it was run: as §1

Measured: log2 fold change

Sequence of ZC3H8 (Q8N5P1 whole entry, looked up): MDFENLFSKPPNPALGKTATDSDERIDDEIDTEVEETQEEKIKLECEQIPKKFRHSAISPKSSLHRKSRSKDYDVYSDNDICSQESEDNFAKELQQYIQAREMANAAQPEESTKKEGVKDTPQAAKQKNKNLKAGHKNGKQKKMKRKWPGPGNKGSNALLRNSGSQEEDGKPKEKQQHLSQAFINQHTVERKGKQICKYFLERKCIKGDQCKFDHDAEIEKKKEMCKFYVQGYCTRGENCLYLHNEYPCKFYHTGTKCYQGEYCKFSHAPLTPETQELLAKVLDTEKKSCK

CC(C)c1cnn2c(NCc3ccccc3)cc(NCCCCCCN)nc12
inactive: ZC3H8 0.177 | ZC3HC1 -0.151 | ZCCHC9 0.004 | ZDHHC17 -0.061 | ZDHHC20 -0.229 | ZDHHC5 0.007 | ZDHHC7 isoform 2 -0.008 | ZEB2 -0.187 | ZER1 -0.072 | ZFAND5 0.072 | ZFAND6 0.075 | ZFP91 0.007 | ZFPL1 0.146 | ZMAT2 0.138 | ZMYM1 0.09 | ZMYM3 0.04 | ZNF143 -0.158

Cn1c2cc(S(C)=O)sc2c2cnn(Cc3cccc(N)c3)c(=O)c21 (configuration not stated)
inactive: ZC3H8 0.127 | ZC3HC1 -0.135 | ZDHHC17 -0.027 | ZDHHC20 0.084 | ZDHHC5 -0.049 | ZDHHC7 isoform 2 0.02 | ZDHHC8 isoform 3 0.121 | ZEB2 0.098 | ZER1 0.019 | ZFAND5 0.022 | ZFAND6 -0.003 | ZFP91 0.099 | ZFPL1 -0.031 | ZMAT2 -0.034 | ZMYM1 -0.014 | ZMYM3 -0.023 | ZNF143 -0.003

CCN(CCCOc1ccc2c(Nc3cc(CC(=O)Nc4cccc(F)c4)[nH]n3)ncnc2c1)CCOP(=O)(O)O [barasertib]
inactive: ZC3H8 -0.075 | ZC3HC1 0.108 | ZCCHC9 -0.094 | ZDHHC17 0.067 | ZDHHC20 0.022 | ZDHHC5 -0.001 | ZDHHC8 isoform 3 0.028 | ZEB2 0.117 | ZER1 0.034 | ZFAND5 -0.013 | ZFAND6 0.04 | ZFP91 -0.105 | ZFPL1 -0.032 | ZMAT2 -0.047 | ZMYM1 0.022 | ZMYM3 -0.076 | ZNF143 0.01

CNc1nc(-c2ccc3c(N)n[nH]c3c2)cc(N2C[C@@H](C(=O)NC3CCCCC3)CC[C@H]2C)n1
inactive: ZC3H8 0.012 | ZC3HC1 0.104 | ZDHHC17 0.017 | ZDHHC20 0.121 | ZDHHC5 0.011 | ZDHHC7 isoform 2 -0.03 | ZDHHC8 isoform 3 0 | ZEB2 -0.09 | ZER1 -0.245 | ZFAND5 -0.072 | ZFAND6 -0.017 | ZFP91 -0.007 | ZFPL1 -0.031 | ZMAT2 -0.058 | ZMYM1 -0.021 | ZMYM3 -0.004 | ZNF143 -0.118

Cc1ccc(NC(=O)c2ccc(CN3CC[C@H](N(C)C)C3)c(C(F)(F)F)c2)cc1Nc1nccc(-c2cncnc2)n1 [bafetinib]
inactive: ZC3H8 0.052 | ZC3HC1 0.018 | ZCCHC9 0.144 | ZDHHC17 -0.007 | ZDHHC20 0.104 | ZDHHC5 0 | ZDHHC8 isoform 3 -0.03 | ZEB2 -0.017 | ZER1 -0.055 | ZFAND5 -0.022 | ZFAND6 -0.013 | ZFP91 0.191 | ZFPL1 -0.022 | ZMAT2 -0.053 | ZMYM1 -0.028 | ZMYM3 -0.061 | ZNF143 -0.089

COc1cccc2cc(-c3nc([C@H]4CC[C@H](C(=O)O)CC4)n4ncnc(N)c34)[nH]c12
inactive: ZC3H8 -0.02 | ZC3HC1 0.032 | ZCCHC9 -0.121 | ZDHHC17 0.003 | ZDHHC20 0.11 | ZDHHC5 -0.007 | ZEB2 0.051 | ZER1 0.067 | ZFAND5 0.129 | ZFAND6 0.046 | ZFP91 -0.042 | ZFPL1 -0.039 | ZMAT2 0.071 | ZMYM1 -0.128 | ZMYM3 0.001 | ZNF143 0.05

CN1CC[C@H](c2c(O)cc(O)c3c(=O)cc(-c4ccccc4Cl)oc23)[C@H](O)C1 [alvocidib]
inactive: ZC3H8 0.189 | ZC3HC1 -0.318 | ZCCHC9 0.321 | ZDHHC17 -0.027 | ZDHHC20 -0.016 | ZDHHC5 -0.038 | ZDHHC7 isoform 2 0.077 | ZER1 -0.131 | ZFAND5 0.041 | ZFAND6 0.028 | ZFP91 0.108 | ZFPL1 -0.038 | ZMAT2 0.047 | ZMYM1 0.016 | ZMYM3 0.14 | ZNF143 -0.125

NC1(c2ccc(-c3nc4ccn5c(=O)[nH]nc5c4cc3-c3ccccc3)cc2)CCC1
inactive: ZC3H8 0.181 | ZC3HC1 -0.091 | ZCCHC9 0.218 | ZDHHC17 -0.06 | ZDHHC20 -0.027 | ZDHHC5 -0.027 | ZEB2 -0.127 | ZER1 0 | ZFAND5 0.019 | ZFAND6 0.056 | ZFP91 0.144 | ZFPL1 0.058 | ZMAT2 0.043 | ZMYM1 0.215 | ZMYM3 -0.036 | ZNF143 -0.023

C[C@@H](N)c1ccc(C(=O)Nc2ccnc3[nH]ccc23)cc1
inactive: ZC3H8 0.218 | ZC3HC1 -0.213 | ZCCHC9 0.359 | ZDHHC17 -0.03 | ZDHHC20 0.051 | ZDHHC5 0.006 | ZDHHC7 isoform 2 -0.065 | ZER1 -0.055 | ZFAND5 -0.021 | ZFAND6 0.031 | ZFP91 0.154 | ZFPL1 -0.006 | ZMAT2 -0.012 | ZMYM1 0.016 | ZMYM3 0.045 | ZNF143 -0.118

Cc1cc(SCc2sc(-c3ccc(C(F)(F)F)cc3)nc2C)ccc1OCC(=O)O
inactive: ZC3H8 -0.039 | ZC3HC1 0.199 | ZDHHC17 -0.04 | ZDHHC20 -0.249 | ZDHHC5 -0.03 | ZDHHC7 isoform 2 -0.075 | ZDHHC8 isoform 3 0.031 | ZEB2 0.089 | ZER1 0.055 | ZFAND5 -0.079 | ZFAND6 -0.038 | ZFP91 0.042 | ZFPL1 0.025 | ZMAT2 -0.048 | ZMYM1 0.032 | ZMYM3 -0.011 | ZNF143 0.028

C/C(=N\NC(=O)c1cccc(S(=O)(=O)N2CCOCC2)c1)c1cc(Cl)ccc1O
inactive: ZC3H8 -0.128 | ZC3HC1 0.199 | ZCCHC9 -0.224 | ZDHHC17 -0.004 | ZDHHC20 -0.048 | ZDHHC5 0.003 | ZDHHC7 isoform 2 0.057 | ZER1 0.019 | ZFAND5 -0.018 | ZFAND6 -0.075 | ZFP91 -0.069 | ZFPL1 0.099 | ZMAT2 0.001 | ZMYM1 -0.174 | ZMYM3 -0.004 | ZNF143 0.127

CCCc1cc(C)[nH]c(=O)c1CNC(=O)c1cc(-c2ccnc(N3CCN(C)CC3)c2)cc2c1cnn2C(C)C
inactive: ZC3H8 -0.027 | ZC3HC1 0.029 | ZCCHC9 0.057 | ZDHHC17 -0.061 | ZDHHC20 -0.079 | ZDHHC5 0.095 | ZEB2 -0.067 | ZER1 -0.125 | ZFAND5 -0.038 | ZFAND6 -0.051 | ZFP91 0.074 | ZFPL1 -0.05 | ZMAT2 -0.044 | ZMYM1 -0.017 | ZMYM3 0.067 | ZNF143 -0.006

Cc1nc(Nc2ncc(C(=O)Nc3c(C)cccc3Cl)s2)cc(N2CCN(CCO)CC2)n1 [dasatinib]
inactive: ZC3H8 0.123 | ZC3HC1 -0.214 | ZDHHC17 -0.002 | ZDHHC20 -0.163 | ZDHHC5 0.019 | ZDHHC7 isoform 2 -0.063 | ZDHHC8 isoform 3 -0.112 | ZEB2 -0.226 | ZER1 -0.033 | ZFAND5 0.082 | ZFAND6 0.03 | ZFP91 0.009 | ZFPL1 0.04 | ZMAT2 0.042 | ZMYM1 -0.045 | ZMYM3 0.047 | ZNF143 -0.007

C=CC(=O)N1CCC[C@@H](n2nc(-c3ccc(Oc4ccccc4)cc3)c3c(N)ncnc32)C1 [ibrutinib]
inactive: ZC3H8 0.03 | ZC3HC1 -0.041 | ZCCHC9 0.06 | ZDHHC17 -0.029 | ZDHHC20 -0.004 | ZDHHC5 0.02 | ZDHHC8 isoform 3 0.043 | ZEB2 0.029 | ZER1 0.001 | ZFAND5 0.03 | ZFAND6 0.006 | ZFP91 0 | ZFPL1 0.087 | ZMAT2 0.025 | ZMYM1 0.066 | ZMYM3 0.03 | ZNF143 0.01

CN(CCOc1ccc(C[C@@H]2SC(=O)NC2=O)cc1)c1ccccn1 (racemic) [rosiglitazone]
inactive: ZC3H8 -0.171 | ZC3HC1 0.086 | ZCCHC9 -0.131 | ZDHHC17 0.052 | ZDHHC20 0.059 | ZDHHC5 -0.016 | ZDHHC8 isoform 3 0.038 | ZEB2 0.078 | ZER1 0.103 | ZFAND5 -0.001 | ZFAND6 -0.015 | ZFP91 -0.101 | ZFPL1 -0.03 | ZMAT2 -0.019 | ZMYM1 0.029 | ZMYM3 0.001 | ZNF143 -0.037

CC(C)C[C@@H](C=O)NC(=O)[C@H](CC(C)C)NC(=O)[C@H](CC(C)C)NC(=O)OCc1ccccc1
inactive: ZC3H8 0.045 | ZC3HC1 -0.101 | ZCCHC9 0.305 | ZDHHC17 -0.057 | ZDHHC20 -0.153 | ZDHHC5 -0.029 | ZDHHC7 isoform 2 -0.069 | ZEB2 0.131 | ZER1 0.039 | ZFAND5 0.007 | ZFAND6 0.119 | ZFP91 0 | ZFPL1 0.038 | ZMAT2 0.049 | ZMYM1 0.006 | ZMYM3 0.09 | ZNF143 -0.119

O=C1c2ccccc2-c2n[nH]c3cccc1c23
inactive: ZC3H8 -0.001 | ZC3HC1 -0.032 | ZCCHC9 -0.009 | ZDHHC17 -0.021 | ZDHHC20 -0.044 | ZDHHC5 -0.054 | ZDHHC7 isoform 2 0.01 | ZER1 -0.009 | ZFAND5 -0.055 | ZFAND6 -0.055 | ZFP91 -0.004 | ZFPL1 -0.055 | ZMAT2 0.018 | ZMYM1 0.001 | ZMYM3 -0.093 | ZNF143 -0.077
